Test results as given in the supplement of paper PMC5499739.
The full ranking holds about 16,000 sequences; the median of “Z-score” is about -0.37, and the highest 2% start at about 3.1. For the sample, the highest values were picked, then their nearest neighbours and some sequences at random.

Test system: RBM10 RRM1-ZnF-RRM2 (GST-tagged construct)
Experiment: RNAcompete 7-mer binding Z-score; higher = stronger binding preference
Method: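 RNAcompete: 20 pmol GST-tagged RBM10 RNA-binding constructs were incubated with a designed RNA pool of about 241,000 sequences up to 41 nt (1.5 nmol) on glutathione beads for 30 min at 4 °C and washed. Bound RNAs were identified by microarray hybridisation. Each RNA 7-mer is scored by a one-sided Z-score of its enrichment, computed over probes that contain the 7-mer within longer pool sequences.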

Row | Sequence | RNAcompete 7-mer binding Z-score
1 | UGGGUGU | 2.62
2 | GUUGCAU | -0.227
3 | AAGGGUA | 4.27
4 | CAUGGGG | 2.51
5 | GCCGGGG | 1.4
6 | GCGUGGG | 3.66
7 | AGGGAUA | 4.38
8 | AGAAUGG | 3.51
9 | GCUCUCA | -0.526
10 | ACCCUCA | -0.846
11 | AAGGCAA | 1.95
12 | UUCGGCU | -0.61
13 | GAUUGGC | 0.927
14 | CGAAGGU | 1.34
15 | GAGCGGA | 3.55
16 | AAAGGAA | 3.51
17 | UUUCGAU | -0.664
18 | GGGGAAU | 3.13
19 | CGAGGCU | 0.217
20 | GUAAAGU | 0.396
21 | AGCGGGA | 3.24
22 | GGGAAUA | 3.15
23 | GGGGGGC | 2
24 | CGGGGUU | 2.23
25 | GUAAGGC | 2.12

Row | Sequence | RNAcompete 7-mer binding Z-score
26 | CGGUUAG | 0.691
27 | GCGGGUU | 2.54
28 | UGUGGGU | 2.9
29 | AGGAAGG | 4.46
30 | AUAUAAU | -0.366
31 | UAAGGGU | 3.54
32 | CACCAUC | -0.734
33 | GGCAAGG | 3.47
34 | UGGGUGC | 2.74
35 | GGGUGGA | 4.54
36 | UAAUGGG | 2.89
37 | UUGCUGA | -0.486
38 | UGGGAGA | 2.56
39 | CCCUCAG | -0.81
40 | GCAAGGU | 2.17
41 | AGGGUAC | 2.7
42 | GGGUGAG | 4.12
43 | AAGUGCG | 0.698
44 | AGUGGGG | 4.66
45 | GAUAUUG | 0.283
46 | CGUAGAG | 0.636
47 | GAGGUGA | 2.6
48 | UUUGGGG | 2.13
49 | CACCCUG | -0.89
50 | UAAGGAA | 1.66

Row | Sequence | RNAcompete 7-mer binding Z-score
51 | CGGGUAG | 2.23
52 | GGCGGGG | 3.64
53 | AUUCCGG | -0.559
54 | GCACUAG | -0.0161
55 | GGCGAGG | 3.22
56 | GGGUUAG | 4.04
57 | UAAGGUG | 2.07
58 | AAGUUUU | -0.329
59 | UCAAUUC | -0.752
60 | ACGCUUU | -0.865
61 | UGAUCCA | -0.515
62 | GUGGAGU | 2.86
63 | UAGAAGU | 0.319
64 | AGGUGGA | 3
65 | UCGGUUG | 0.286
66 | UUAGCUC | -0.781
67 | UUCAUUU | -0.737
68 | GAAUGGU | 2.65
69 | GGAGGGC | 3.27
70 | UGCGACG | 0.13
71 | GGCCGCC | -0.683
72 | AAUGGCG | 2.02
73 | UGUAGGA | 1.9
74 | AGUCUGU | -0.482
75 | AGGUUGG | 2.71

Row | Sequence | RNAcompete 7-mer binding Z-score
76 | AUAGGCG | 1.16
77 | GUAGGGC | 2.85
78 | GGGGUAU | 2.98
79 | CCGGGUA | 0.814
80 | CAUGGCC | -0.344
81 | UGGGUUA | 2.83
82 | GUCCAAA | -0.424
83 | GGAUCGC | 0.538
84 | GUCCUGC | -0.606
85 | UACACAU | -0.5
86 | UCAAUGC | -0.533
87 | CCCAAUA | -0.759
88 | GGGUAGG | 4.42
89 | GGGGGUA | 3.52
90 | CAAUAGG | 1.3
91 | ACCAGGC | -0.136
92 | CGUAAGG | 0.844
93 | CACAAGA | -0.391
94 | UAAAGGG | 2.65
95 | AAGAAGU | 0.818
96 | UGAGGGG | 3.5
97 | AGUAAGU | 0.188
98 | CGGAAAA | 0.854
99 | UAUGAGG | 1.54
100 | GGAGGAA | 3.08
